# RPL19A-GFP yeast – modulators of TOR pathway RPL19A-GFP in S. cerevisiae; S. cerevisiae RPL19A-GFP strain, flow cytometry, 3 h; hits give low values; percent response vs DMSO, % at 10 µM; 330,000 tested, 0.3% active; AID 2025;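 active = percent response vs DMSO below 50%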;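 note: median channel GFP fluorescence of the barcoded RPL19A-GFP strain; ratio of sample median GFP to plate DMSO average so 100% = DMSO; lower means less RPL19A-GFP as with rapamycin TOR inhibition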
# CIT2 TOR yeast – yeast TOR pathway CIT2-GFP modulation; GFP response vs DMSO, % at 10 µM; AID 2029; S. cerevisiae CIT2-GFP strain, flow cytometry, 3 h; 100 means same as DMSO wells; 320,000 tested, 0.065% active;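 active = GFP response relative to DMSO above a set limit, near the screen mean plus 3 SD, cut at about 150% in these data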;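 note: ratio of well median GFP fluorescence to mean of DMSO wells on the plate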
# AGP1-GFP MLPCN – modulators of TOR pathway AGP1-GFP in S. cerevisiae. AID 2066. 320,000 tested, 0.02% active. GFP response vs DMSO, % at 10 µM. S. cerevisiae AGP1-GFP multiplex flow cytometry, 3 h; GFP as percent of DMSO wells;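 active = GFP response relative to DMSO above a set limit, near screen average plus 3 SD, cut at about 150% in these data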;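 note: median GFP channel fluorescence of the gated AGP1 strain per well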
# LAP4-GFP MLPCN – modulators of TOR pathway LAP4-GFP in S. cerevisiae. S. cerevisiae LAP4-GFP multiplex, flow cytometry GFP, 3 h; median GFP as percent of DMSO wells. GFP response vs DMSO, % at 10 µM. 320,000 tested, 0.34% active. AID 2023;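 active = GFP response vs DMSO above a set limit, about the screen mean plus 3 SD, cut at about 150% in these data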
# MEP2 TOR yeast – alters MEP2-GFP fluorescence in TOR pathway yeast screen; AID 2016; S. cerevisiae MEP2-GFP strain, flow cytometry GFP, 3 h; 100% = DMSO control level; 330,000 tested, 0.51% active; GFP response vs DMSO, % at 10 µM;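 active = GFP response versus DMSO above a set limit, roughly screen mean plus 3 SD, cut at about 180% in these data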;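 note: median GFP fluorescence of the barcode-gated MEP2-GFP cells per well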
# LAP4-GFP pick2 – reconfirmed LAP4-GFP TOR pathway modulator in yeast. shares compounds with LAP4-GFP MLPCN. S. cerevisiae LAP4-GFP strain, flow cytometry GFP, 3 h. GFP response vs DMSO, % at 10 µM. 590 tested, 20% active. AID 2621;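 active = GFP signal as percent of the solvent control above about 150%, meaning raised reporter expression, limit read from the data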;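 note: ratio of well median GFP fluorescence to plate DMSO mean so 100% = DMSO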
# MEP2 cherry2 – yeast MEP2-GFP modulation, second cherry pick; 590 tested, 10% active; shares compounds with LAP4-GFP MLPCN; S. cerevisiae MEP2-GFP strain, flow cytometry GFP, 3 h; GFP response vs DMSO, % at 10 µM;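 active = GFP signal above 150% of the solvent control wells, that is a rise of more than half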;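 note: median channel GFP fluorescence of all gated yeast cells per well; ratio of median GFP to plate DMSO average so 100% = DMSO level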
# RPL19A GFP CP2 – reconfirmed modulator of RPL19A-GFP TOR reporter in yeast | shares compounds with LAP4-GFP MLPCN | S. cerevisiae RPL19A-GFP strain, flow cytometry GFP, 3 h; hits give low values; 100% means same as DMSO wells | GFP response vs DMSO, % at 10 µM | 590 tested, 3% active;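 active = under 65% GFP response relative to DMSO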;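 note: median GFP channel fluorescence per well over the all cells gate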
# CIT2 GFP CP2 – yeast CIT2-GFP TOR reporter modulation, second cherry pick; 590 tested, 8% active; GFP response vs DMSO, % at 10 µM; shares compounds with LAP4-GFP MLPCN; S. cerevisiae CIT2-GFP strain, flow cytometry GFP, 3 h; DMSO control wells read 100%;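 active = GFP response vs DMSO above about 150%, limit read from the data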;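 note: median green fluorescence per well over all gated yeast cells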
# AGP1 GFP CP2 – reconfirmed modulator of AGP1-GFP TOR reporter in yeast; shares compounds with LAP4-GFP MLPCN; S. cerevisiae AGP1-GFP strain, flow cytometry GFP, 3 h; percent response vs DMSO, % at 10 µM; 590 tested, under 10 active;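 active = over 150 percent of DMSO response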;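 note: median GFP channel fluorescence over all cells without mother daughter split; sample median GFP divided by mean DMSO control so 100% equals DMSO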
# s288c autofluor – compound is autofluorescent in yeast s288c cells. shares compounds with LAP4-GFP MLPCN. S. cerevisiae s288c, 520 nm autofluorescence, flow cytometry, 3 h; hits give high values; zero means same as solvent-only cells. fluorescence change (kMESF span) at 33 µM. 610 tested, under 10 active;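 active = fluorescence span over the dose series, or activity score, above about 33, limit read from the data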
# s288c autofl DR – yeast s288c autofluorescence artifact in dose response | shares compounds with LAP4-GFP MLPCN | S. cerevisiae s288c parental, compound autofluorescence, flow cytometry, 3 h | fluorescence change (span) at 33 µM | AID 488829 | 110 tested, under 10 active;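 active = fluorescence change span, or the activity score built from it, above 25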
# TORC1 bypass – compounds blocking wildtype yeast growth but not TORC1 bypass cells. growth rating (0-3) at 30 µM. S. cerevisiae BY4741 spot growth rating, 48-72 h; hits give low values. 120 tested, under 10 active. shares compounds with LAP4-GFP MLPCN. AID 504456;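 active = growth rating at most 1 for wild type yeast while the TORC1 bypass strain still grows fully, rated 3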
# Numbers without * were called inactive; x = not tested or not shown; ! = not confirmed by another sample; [ ] = remark or other dose. Hits are enriched below; roughly 0.92% of the tested compounds scored in any of these assays.
SMILES,RPL19A-GFP yeast,CIT2 TOR yeast,AGP1-GFP MLPCN,LAP4-GFP MLPCN,MEP2 TOR yeast,LAP4-GFP pick2,MEP2 cherry2,RPL19A GFP CP2,CIT2 GFP CP2,AGP1 GFP CP2,s288c autofluor,others
Cc1cccc(NC(=O)C(C)C(=O)c2ccccc2)c1 (stereo unspecified),105.4,100.5,102.1,96.0,105.5,105.2,108.3,98.5,108.5,95.0,x,
COc1ccc(C(=O)NNC(=O)CSc2nnc(C3CC3)n2C)cc1,104.2,101.8,103.0,101.1,101.7,x,x,x,x,x,x,
O=C(OCc1cnc(Cl)s1)c1ccccc1Cl,94.8,84.3,74.6,100.3,96.9,x,x,x,x,x,x,
CNC(=O)CSc1nnc(-c2cccc(S(=O)(=O)N3CCOCC3)c2)n1-c1ccc(F)cc1,101.4,103.2,105.9,103.5,105.9,x,x,x,x,x,x,
CS(=O)(=O)c1ccc(Sc2nc3ccccc3s2)c([N+](=O)[O-])c1,100.2,100.0,95.9,98.5,100.4,x,x,x,x,x,x,
CCOc1ncccc1C(=O)Nc1cccc(Cl)c1Cl,99.8,94.8,93.8,91.5,96.1,x,x,x,x,x,x,
Cn1c(N)c(S(=O)(=O)NCc2ccc(F)cc2)c(=O)n(C)c1=O,100.9,107.6,103.3,104.3,98.6,x,x,x,x,x,x,
O=C1NC2(CCCCC2)C(=O)N1CC(=O)N1CCc2ccccc21,103.5,106.3,99.9,91.4,94.4,x,x,x,x,x,x,
COC(=O)c1ccccc1NC(=O)NCc1c(C)nn(C)c1C,97.7,96.0,97.9,99.7,102.8,x,x,x,x,x,x,
O=C(Nc1ccc(Nc2ccccc2)cc1)C(Cl)Cl,97.6,73.8,86.8,108.9,86.9,x,x,x,x,x,x,
C#CCOCCOCCOCCNc1nc(N2CCN(C(=O)CCCCCCCCCCNC(=O)[C@H]([C@@H](C)CC)n3cc(CCCCCN)nn3)CC2)nc(N2CCN(C(=O)CCCCCCCCCCNC(=O)[C@@H]([C@H](C)O)n3cc(C)nn3)CC2)n1,88.5,62.7,75.0,120.8,91.3,x,x,x,x,x,x,
Cc1cc(-c2cc(C(=O)NCc3ccccc3)on2)nc(NCC2CC2)n1,99.7,96.3,99.8,108.7,112.5,101.9,96.5,97.7,99.5,98.1,x,
COc1ccc(/C=C2\N=C(C)OC2=O)cc1[N+](=O)[O-],98.2,90.7,87.0,161.4*,88.8,134.6,109.8,102.3,100.7,99.3,x,
Cc1ccc(C)c(S(=O)(=O)N2CCCOC2CNC(=O)C(=O)NCc2ccncc2)c1 (stereo unspecified),95.9,96.2,102.2,104.0,103.2,x,x,x,x,x,x,
CNc1nc(N)c([N+](=O)[O-])c(NC2CCCCC2)n1,117.1,125.4,89.2,82.1,130.2,x,x,x,x,x,x,s288c autofl DR=0.21;TORC1 bypass=3
CC1=NN(c2ccccc2)C(=O)/C1=C/c1c(C)[nH]n(-c2ccc(C)cc2)c1=O,92.1,87.5,90.3,97.7,91.7,97.1,103.2,105.7,99.5,102.3,x,
CCOC(=O)C1=C(CS(=O)(=O)c2ccccc2)NC(=O)NC1c1cc(OC)c(O)c(OC)c1 (stereo unspecified),103.2,99.2,102.9,99.0,107.0,x,x,x,x,x,x,
COc1cc(C(C)=O)ccc1OCC(=O)Nc1ccc(C)c(S(=O)(=O)N2CCCCCC2)c1,105.7,102.3,104.9,108.3,99.9,x,x,x,x,x,x,
CC[n+]1c(/C=C/Nc2ccccc2)oc2ccc(OC)cc21,97.3,100.6,108.2,103.1,106.4,x,x,x,x,x,x,
CCCNc1nc(C)cc(-c2cc(C(=O)NCc3ccccc3)on2)n1,97.3,92.1,81.8,153.4*,93.0,101.0,98.2,98.1,97.2,96.5,x,
Cc1cccc(C)c1NC(=O)CN(C)C(=O)COc1cccc2c1OC(C)(C)C2,107.5,109.5,112.9,114.0,101.6,x,x,x,x,x,x,
O=C(COC(=O)c1ccccc1C(=O)OCC(=O)NCCc1c[nH]c2ccccc12)NCCc1c[nH]c2ccccc12,97.1,131.3,95.9,154.6*,95.5,102.2,97.8,97.2,101.5,98.6,x,
CSc1nc(Cc2ccc(Cl)cc2)nc2ccccc12,78.3,82.5,100.9,161.4*,97.6,100.2,104.8,99.7,104.3,96.7,x,
CN(Cc1ccccc1Br)C(=O)CSc1nnnn1C1CC1,100.1,97.4,98.6,100.7,96.3,x,x,x,x,x,x,
O=C1C(Cl)=C(NCCc2ccccc2)C(=O)N1CCc1ccccc1,91.3,82.1,91.1,95.7,90.4,x,x,x,x,x,0.1,
SMILES,RPL19A-GFP yeast,CIT2 TOR yeast,AGP1-GFP MLPCN,LAP4-GFP MLPCN,MEP2 TOR yeast,LAP4-GFP pick2,MEP2 cherry2,RPL19A GFP CP2,CIT2 GFP CP2,AGP1 GFP CP2,s288c autofluor,others
CC(=O)N[C@@H](Cc1c[nH]c2ccccc12)C(=O)OCc1cc(C(F)(F)F)cc(C(F)(F)F)c1,78.9,101.2,113.2,160.3*,166.1,100.2,101.3,98.7,100.1,96.6,x,
Cc1ccc(S(=O)(=O)/N=C(\Sc2ccccc2)c2ccccc2)cc1,89.0,79.8,103.6,173.6*,95.6,x,x,x,x,x,0,
COC(=O)c1c(C)[nH]c(C(=O)OCC(=O)c2c(N)n(CC(C)C)c(=O)n(C)c2=O)c1C,100.7,100.0,104.0,92.5,99.0,x,x,x,x,x,x,
Cc1cccc(C(=O)NC(=S)NNC(=O)Cc2ccccc2)c1,110.9,87.8,105.0,209.0*[may fluoresce green],104.3,293.3*,138.1,116.0,156.1*,106.9,1.52,
Cc1ccc(S(=O)(=O)N2CC(C(=O)O)=CC[C@H]2c2ccc(Cl)cc2)cc1,96.8,89.4,82.7,159.2*,89.3,111.2,92.6,97.4,97.3,94.5,-0.31,
C#CCOCCOCCOCCNc1nc(N2CCN(C(=O)CCCCCCCCCCNC(=O)[C@H](CCCCN)n3cc(CCO)nn3)CC2)nc(N2CCN(C(=O)CCCCCCCCCCNC(=O)[C@H](CCCN=C(N)N)n3cc(C[C@@H](C)CC)nn3)CC2)n1,70.8,74.8,89.4,200.7*,100.4,123.2,174.7*,90.1,108.5,111.6,-0.2,
CCS(=O)(=O)N1CCC(C(=O)Nc2ccc3c(c2)CCC3)CC1,95.0,154.1*,115.9,91.3,101.0,98.1,101.5,99.6,97.2,99.8,x,

# Compound activity from PubChem.
